The source of these data is PubChem BioAssay (EPA / NIEHS).

Active and inactive are the calls of the source. The calls were made as follows: active = hit-call score of the fitted dose curve at least 0.9, where 1 is the maximum; inactive = score below 0.9.

As usually defined, the AC50 is the midpoint of the concentration-response curve, whichever way the signal moves.

Holding throughout (conditions): mRNA level, 48 h; actives raise or lower the signal
Read-out in assay [1]: cysteine-aspartic acid protease (CASP8), CASP8 (gene 841)
Put plainly: LTEA_HepaRG_CASP8: Life Technologies and Expression Analysis (LTEA) Assay for cysteine-aspartic acid protease (CASP8) using HepaRG (AID 2283480). In a few lines:
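Concentration-response in duplicate up to 100 uM (half-log steps, 0.5% DMSO) on differentiated HepaRG cultures for 48 h. Expression change of CASP8 mRNA is determined by TaqMan qRT-PCR with housekeeping-gene normalization.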

Read-out in assay [2]: Cytochrome P450 (CYP2B6), CYP2B6 (gene 1555)
The assay can be described thus: LTEA_HepaRG_CYP2B6: Life Technologies and Expression Analysis (LTEA) Assay for Cytochrome P450 (CYP2B6) using HepaRG (AID 2283481). In a few lines:
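Using 48 h treatment of HepaRG cells in serum-free induction medium, concentrations spanned half-log steps from 100 uM in 0.5% DMSO vehicle. CYP2B6 mRNA induction or loss is scored by qRT-PCR against DMSO.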

Read-out in assay [3]: Cytochrome P450 2C19 (Homo sapiens) (UniProt P33261)
The assay can be described thus: LTEA_HepaRG_CYP2C19: Life Technologies and Expression Analysis (LTEA) Assay for CYP2C19 using HepaRG (AID 2283482). In a few lines:
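Human HepaRG liver cells received test chemicals for 48 h (highest 100 uM, half-log dilutions in 0.5% DMSO). CYP2C19 mRNA induction or loss is read by multiplexed qRT-PCR and fitted in both directions versus vehicle.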

Read-out in assay [4]: CYP2C8 (gene 1558)
The assay can be described thus: LTEA_HepaRG_CYP2C8: Life Technologies and Expression Analysis (LTEA) Assay for CYP2C8 using HepaRG (AID 2283483). Summed up:
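This is a transcriptional endpoint in HepaRG cultures: 48 h exposure, highest concentration 100 uM. CYP2C8 mRNA is quantified by TaqMan qRT-PCR.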

Read-out in assay [5]: CYP2C9 (gene 1559)
Put plainly: LTEA_HepaRG_CYP2C9: Life Technologies and Expression Analysis (LTEA) Assay for CYP2C9 using HepaRG (AID 2283484). Summed up: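 Eight-point concentration-response (highest 100 uM, half-log dilutions) in HepaRG cells for 48 h; CYP2C9 expression by qRT-PCR normalized to ACTB, GAPDH, POLR2A. Bidirectional fit, DMSO baseline.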

Read-out in assay [6]: CYP2E1 (gene 1571)
The assay can be described thus: LTEA_HepaRG_CYP2E1: Life Technologies and Expression Analysis (LTEA) Assay for CYP2E1 using HepaRG (AID 2283485). In a few lines:
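Readout is qRT-PCR of CYP2E1 mRNA, normalized to three housekeeping genes and fitted bidirectionally against 0.5% DMSO. HepaRG cells were dosed 48 h at eight concentrations, highest 100 uM with half-log dilutions.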

Read-out in assay [7]: CYP4A11 (gene 1579)
Put plainly: LTEA_HepaRG_CYP4A11: Life Technologies and Expression Analysis (LTEA) Assay for CYP4A11 using HepaRG (AID 2283486). Summed up: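 Readout is CYP4A11 mRNA induction or suppression (qRT-PCR, ACTB/GAPDH/POLR2A normalization) in human HepaRG cells after 48 h chemical treatment, concentrations to 100 uM in 0.5% DMSO, fitted bidirectionally against vehicle.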

Read-out in assay [8]: Cytochrome P450 3A4 (Homo sapiens) (UniProt P08684)
The assay can be described thus: LTEA_HepaRG_CYP3A4: Life Technologies and Expression Analysis (LTEA) Assay for CYP3A4 using HepaRG (AID 2283487). Summed up:
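In a human hepatic line (HepaRG), duplicate wells were treated 48 h with up to 100 uM chemical in half-log dilutions. Endpoint: CYP3A4 mRNA induction or loss relative to 0.5% DMSO vehicle, by qRT-PCR.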

Read-out in assay [9]: DNA damage-inducible transcript 3 (DDIT3), DDIT3 (gene 1649)
Put plainly: LTEA_HepaRG_DDIT3: Life Technologies and Expression Analysis (LTEA) Assay for DNA damage-inducible transcript 3 (DDIT3) using HepaRG (AID 2283488). Summed up: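 Cells are human HepaRG liver cells treated for 48 h with eight half-log concentrations up to 100 uM in 0.5% DMSO. Transcript levels come from qRT-PCR normalized to three housekeeping genes, with activity fitted in both directions relative to vehicle.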

Read-out in assay [10]: Pro-epidermal growth factor (Homo sapiens) (UniProt P01133)
The assay can be described thus: LTEA_HepaRG_EGF: Life Technologies and Expression Analysis (LTEA) Assay for Epidermal growth factor (EGF) using HepaRG (AID 2283489). In a few lines:
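EGF expression changes in human HepaRG cells are scored by bidirectional fitting relative to 0.5% DMSO controls. Chemicals are tested at eight half-log concentrations up to 100 uM for 48 h in serum-free induction medium.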

Read-out in assay [11]: Early growth response protein 1 (EGR1) transcription factor, EGR1 (gene 1958)
Put plainly: LTEA_HepaRG_EGR1: Life Technologies and Expression Analysis (LTEA) Assay for Early growth response protein 1 (EGR1) transcription factor using HepaRG (AID 2283490). In a few lines: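 EGR1 expression change in human HepaRG after 48 h chemical exposure, assessed by housekeeping-normalized qRT-PCR; concentration-response up to 100 uM, fitted in both directions against DMSO controls.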

Read-out in assay [12]: Ezrin (EZR), EZR (gene 7430)
The assay can be described thus: LTEA_HepaRG_EZR: Life Technologies and Expression Analysis (LTEA) Assay for Ezrin (EZR) using HepaRG (AID 2283491). In a few lines:
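Gain or loss of EZR mRNA is scored relative to 0.5% DMSO in human HepaRG cultures treated 48 h with test chemicals in duplicate, eight half-log concentrations from 100 uM.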

Read-out in assay [13]: Cytochrome P450 3A7 (Homo sapiens) (UniProt P24462)
The assay can be described thus: LTEA_HepaRG_CYP3A7: Life Technologies and Expression Analysis (LTEA) Assay for CYP3A7 using HepaRG (AID 2283492). Summed up:
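Cells were thawed, plated, cultured 48 h, then treated for a further 48 h with chemicals (eight-point half-log series from 100 uM, 0.5% DMSO). RNA was isolated and CYP3A7 expression quantified by qRT-PCR normalised to ACTB, GAPDH and POLR2A.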

Read-out in assay [14]: CYP3A5 (gene 1577)
Put plainly: LTEA_HepaRG_CYP3A5: Life Technologies and Expression Analysis (LTEA) Assay for CYP3A5 using HepaRG (AID 2283493). In a few lines: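 Human HepaRG hepatic cells receive 48 h chemical treatment at eight concentrations (half-log steps from 100 uM) in 0.5% DMSO. Expression of CYP3A5 is quantified by Fluidigm qRT-PCR and normalized to three reference genes.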

Read-out in assay [15]: Fatty Acid-Binding Protein 1 (FABP1), FABP1 (gene 2168)
Put plainly: LTEA_HepaRG_FABP1: Life Technologies and Expression Analysis (LTEA) Assay for Fatty Acid-Binding Protein 1 (FABP1) using HepaRG (AID 2283494). Summed up:
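Values reflect bidirectional concentration-response fitting of FABP1 mRNA change against 0.5% DMSO controls. Human HepaRG cultures received eight half-log doses (top 100 uM) for 48 h; expression quantified by TaqMan qRT-PCR with housekeeping-gene normalization.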

Read-out in assay [16]: Cytochrome P450 7A1 (Homo sapiens) (UniProt P22680)
Put plainly: LTEA_HepaRG_CYP7A1: Life Technologies and Expression Analysis (LTEA) Assay for Cytochrome P450 7A1 (CYP7A1) using HepaRG (AID 2283496). Summed up: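 HepaRG, 48 h exposure, 8-pt half-log series from 100 uM, 0.5% DMSO vehicle, duplicates. Readout: TaqMan qRT-PCR mRNA vs three housekeeping genes; bidirectional curve fit against DMSO baseline.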

Read-out in assay [17]: Glutathione S-Transferase (GSTA2), GSTA2 (gene 2939)
The assay can be described thus: LTEA_HepaRG_GSTA2: Life Technologies and Expression Analysis (LTEA) Assay for Glutathione S-Transferase (GSTA2) using HepaRG (AID 2283497). Summed up: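 Oxidative-stress marker GSTA2 is quantified by TaqMan qRT-PCR in HepaRG cultures treated 48 h across an eight-point range to 100 uM. Expression is normalized to endogenous controls and compared with 0.5% DMSO vehicle.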

Read-out in assay [18]: Glutamate-cysteine ligase catalytic (GCLC), GCLC (gene 2729)
The assay can be described thus: LTEA_HepaRG_GCLC: Life Technologies and Expression Analysis (LTEA) Assay for Glutamate-cysteine ligase catalytic (GCLC) using HepaRG (AID 2283498). Summed up: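 Oxidative-stress marker GCLC is measured as mRNA change in human HepaRG liver cells after 48 h chemical treatment in 0.5% DMSO, eight concentrations from 100 uM. Activity is fitted bidirectionally against vehicle.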

Read-out in assay [19]: growth arrest and DNA damage 45 (GADD45G), GADD45G (gene 10912)
The assay can be described thus: LTEA_HepaRG_GADD45G: Life Technologies and Expression Analysis (LTEA) Assay for growth arrest and DNA damage 45 (GADD45G) using HepaRG (AID 2283499). In a few lines: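 Human hepatic HepaRG line treated 48 h with chemicals (eight concentrations, half-log steps from 100 uM); transcript induction or repression of GADD45G scored by qRT-PCR versus DMSO vehicle.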

Read-out in assay [20]: Glutathione S-transferase M3 (GSTM3), GSTM3 (gene 2947)
Put plainly: LTEA_HepaRG_GSTM3: Life Technologies and Expression Analysis (LTEA) Assay for Glutathione S-transferase M3 (GSTM3) using HepaRG (AID 2283501). Summed up:
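Changes in GSTM3 expression, an oxidative-stress marker, were scored by bidirectional curve fitting against 0.5% DMSO vehicle. Human HepaRG cultures received chemicals for 48 h in duplicate, highest concentration 100 uM with half-log dilutions.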

Chain of Cytochrome P450 3A7 (Homo sapiens) (P24462 whole entry, looked up): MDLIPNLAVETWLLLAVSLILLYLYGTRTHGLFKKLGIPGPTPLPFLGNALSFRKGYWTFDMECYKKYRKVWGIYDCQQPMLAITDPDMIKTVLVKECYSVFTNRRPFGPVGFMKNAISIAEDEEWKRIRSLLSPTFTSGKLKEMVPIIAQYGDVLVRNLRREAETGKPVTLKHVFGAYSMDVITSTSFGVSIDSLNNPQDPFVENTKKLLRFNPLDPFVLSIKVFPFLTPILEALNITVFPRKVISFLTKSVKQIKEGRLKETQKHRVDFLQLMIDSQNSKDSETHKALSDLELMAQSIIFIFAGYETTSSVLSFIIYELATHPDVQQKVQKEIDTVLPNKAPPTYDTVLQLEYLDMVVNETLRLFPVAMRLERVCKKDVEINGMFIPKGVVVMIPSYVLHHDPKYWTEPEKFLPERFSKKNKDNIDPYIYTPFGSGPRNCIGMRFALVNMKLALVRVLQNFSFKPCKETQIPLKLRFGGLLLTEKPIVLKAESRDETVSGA
Chain of Cytochrome P450 3A4 (Homo sapiens) (P08684 whole entry, looked up): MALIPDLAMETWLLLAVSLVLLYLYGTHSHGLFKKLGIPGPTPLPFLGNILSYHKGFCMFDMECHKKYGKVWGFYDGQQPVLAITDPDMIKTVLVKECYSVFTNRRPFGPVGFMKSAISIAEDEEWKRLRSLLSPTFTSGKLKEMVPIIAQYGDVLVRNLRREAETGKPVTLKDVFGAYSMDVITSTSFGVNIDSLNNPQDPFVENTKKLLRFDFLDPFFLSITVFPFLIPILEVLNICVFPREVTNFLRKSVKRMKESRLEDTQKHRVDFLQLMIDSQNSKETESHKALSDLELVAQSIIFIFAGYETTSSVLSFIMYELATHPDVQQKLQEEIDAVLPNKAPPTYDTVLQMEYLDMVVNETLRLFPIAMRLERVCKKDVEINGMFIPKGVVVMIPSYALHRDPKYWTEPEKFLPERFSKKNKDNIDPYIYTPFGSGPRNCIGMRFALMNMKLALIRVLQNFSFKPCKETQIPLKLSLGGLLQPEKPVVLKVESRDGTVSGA
Chain of Cytochrome P450 2C19 (Homo sapiens) (P33261 whole entry, looked up): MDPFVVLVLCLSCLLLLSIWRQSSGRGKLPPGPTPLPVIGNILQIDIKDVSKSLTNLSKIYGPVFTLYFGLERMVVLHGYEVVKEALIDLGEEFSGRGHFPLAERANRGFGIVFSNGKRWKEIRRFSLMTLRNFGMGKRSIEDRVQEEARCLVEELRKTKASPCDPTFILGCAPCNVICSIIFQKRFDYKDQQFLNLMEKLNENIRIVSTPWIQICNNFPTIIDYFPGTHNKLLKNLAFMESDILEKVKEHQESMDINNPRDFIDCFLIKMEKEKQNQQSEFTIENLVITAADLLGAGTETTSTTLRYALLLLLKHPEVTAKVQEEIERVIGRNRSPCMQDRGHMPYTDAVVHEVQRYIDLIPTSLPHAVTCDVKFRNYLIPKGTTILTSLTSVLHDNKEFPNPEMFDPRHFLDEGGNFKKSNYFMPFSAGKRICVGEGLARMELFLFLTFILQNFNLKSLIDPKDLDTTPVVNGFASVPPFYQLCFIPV

In the case of `O=C(O)C(F)(F)C(F)(F)C(F)(F)C(F)(F)C(F)(F)C(F)(F)F`, the result in assay [1], in assay [4], in [5], in assay [6], in assay [8] and in assay [9] was inactive. The compound was classed as inactive in assay [10], in assay [11], in assay [12], in assay [14], in assay [16] and in assay [17]. Besides, the result in assay [18], in assay [19] and in assay [20] was inactive. Further, the AC50 in assay [2] was 24.9 µM (active); in assay [3], 0.576 µM (active); in [7], 18.6 µM (active); in assay [13], 35 µM (active); in assay [15] it was 22.5 µM (active).
`CC12CC1(C)C(=O)N(c1cc(Cl)cc(Cl)c1)C2=O` (stereo not given): the outcome in assay [1], in assay [4], in [5], in assay [9], in assay [10] and in [11] was inactive. Moreover, the result in [12], in assay [13], in assay [14], in [17], in assay [18] and in assay [19] was inactive. Besides, in [20], the result was inactive. The AC50 in assay [2] is 4.53 µM (active); in assay [3] it was 8.3 µM (active); in assay [6], 16.6 µM (active); in [7] it was 9.13 µM (active); in assay [8] it was 5.34 µM (active); in assay [15], 9.46 µM (active). Moreover, the AC50 in assay [16] was 16.9 µM (active).
Take `O=C(Nc1ccc2[nH]ccc2c1)c1cc2cc(F)ccc2n1Cc1cccc(F)c1`: the outcome in assay [1], in assay [10], in assay [11], in [19] and in [20] was inactive. Further, the AC50 in assay [2] is 35.1 µM (active); in assay [3], 73.6 µM (active); in [4], 27 µM (active); in assay [5], 35.7 µM (active); in assay [6], 21.9 µM (active); in [7], 16.6 µM (active). Moreover, the concentration at half-maximal activity (AC50) is 83.5 µM (active) in assay [8]; 18 µM (active) in assay [9]; 9.92 µM (active) in assay [12]; 75.6 µM (active) in assay [13]; 92.9 µM (active) in assay [14]; 23.9 µM (active) in assay [15]. For the same compound, the figures for the AC50 in assay [16], in assay [17] and in [18] were 30.7 µM (active), 31.2 µM (active) and 23.6 µM (active), respectively.
For `Cc1ccccc1N`, the outcome in [1], in [2], in assay [3], in assay [4], in assay [5] and in [6] was inactive. Besides, the result in [7], in [8], in assay [9], in [10], in assay [11] and in assay [12] was inactive. In addition, the result in assay [13], in [14], in assay [15], in assay [16], in assay [17] and in assay [18] was inactive. In addition, the call in assay [19] and in [20] was inactive.
